# According to PubChem BioAssay AID1259374 (The Scripps Research Institute Molecular Screening Center, 2018):
# The whole screen tested about 650,000 compounds, of which about 5,900 (0.91%) were called active. Rule as the data show it: active = inhibition above about 50%; inactive = the rest. The entries come from a sample that favours actives as a whole.
# Target: Microphthalmia-associated transcription factor (Homo sapiens) (UniProt O75030)
# Assay: MITF inhibitors, primary screen, biochemical, AlphaScreen, human (AID 1259374);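 also: 0% = vehicle wells with protein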
# Conditions: AlphaScreen MITF homodimerization, bead proximity signal; at 2.6 µM; active compounds read high
# Chain of Microphthalmia-associated transcription factor (Homo sapiens) (O75030 whole entry, looked up): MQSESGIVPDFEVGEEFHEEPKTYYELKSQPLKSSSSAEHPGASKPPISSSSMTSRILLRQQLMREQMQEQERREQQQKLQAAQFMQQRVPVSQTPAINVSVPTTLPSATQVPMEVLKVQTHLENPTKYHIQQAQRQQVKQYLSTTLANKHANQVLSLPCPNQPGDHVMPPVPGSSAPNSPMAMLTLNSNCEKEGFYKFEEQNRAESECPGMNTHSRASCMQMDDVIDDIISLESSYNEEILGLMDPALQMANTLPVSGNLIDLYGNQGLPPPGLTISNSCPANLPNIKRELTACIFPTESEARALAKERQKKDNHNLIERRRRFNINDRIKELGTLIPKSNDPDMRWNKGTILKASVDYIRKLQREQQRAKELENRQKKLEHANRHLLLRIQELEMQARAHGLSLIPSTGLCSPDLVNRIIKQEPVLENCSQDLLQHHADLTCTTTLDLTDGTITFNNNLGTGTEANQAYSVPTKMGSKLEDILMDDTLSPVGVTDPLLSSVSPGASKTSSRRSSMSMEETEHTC
row,Structure (SMILES),inhibition
1,CCN1CCN(CC(=O)c2cc(OC)c(OC)c(OC)c2)CC1,6.5% (inactive)
2,COc1cc(N/N=C(\C)c2ccc([N+](=O)[O-])cc2)ncn1,9.19% (inactive)
3,COCCCNC(=O)Nc1ccc([N+](=O)[O-])cc1,6.26% (inactive)
4,C[n+]1ccc(C(=O)N/N=C/c2ccc(Cl)cc2Cl)cc1,0.41% (inactive)
5,COc1ccc(CN2CCc3nnc(C4CCCO4)n3CC2)c(OC)c1OC (stereo not given),-1.23% (inactive)
6,O=C(C1CCN(c2nc3ccccc3n3cccc23)CC1)N1CCN(c2ccccn2)CC1,10.7% (inactive)
7,C=CCNC(=O)c1sc(=S)n2c1[nH]c(=O)c1ccc(C(=O)OC)cc12,1.34% (inactive)
8,CCOc1cc(/C=C2\NC(=S)NC2=O)cc(Br)c1OC,19.5% (inactive)
9,Cc1cccc(CSc2n[nH]c(=O)[nH]c2=O)c1,58.5% (active)
10,Cc1ccccc1-n1nc2c(c1NC(=O)C(C)Oc1ccccc1)CSC2 (stereo not given),10.4% (inactive)
11,COc1cc(/C=C/C(=O)OCC(N)=O)ccc1OCC#N,6.64% (inactive)
12,Cc1ccc(-c2n[nH]c(CNC(=O)c3cnccn3)n2)cc1,1.68% (inactive)
13,O=C1OCCN1c1ccc(Nc2nccc(-c3cc(N4CCOCC4)cc([N+](=O)[O-])c3)n2)cc1,0.11% (inactive)
14,COc1cc(CN(CCCN(C)C)CCCN(C)C)cc(OC)c1,45.5% (inactive)
15,CCOc1ccc(-c2ccc(SCC(=O)Nc3cc(C)on3)nn2)cc1,4.05% (inactive)
16,COc1ccc(-c2ncc(C)c(NC3CCN(Cc4ccccc4)CC3)n2)cc1,9.68% (inactive)
17,COc1ccc(CN(C)CC(=O)N2CCc3ccccc32)cc1OC,0.1% (inactive)
18,Cc1cc(Br)ccc1OCCN1CCNCC1,36.3% (inactive)
19,OC[C@@H]1CCCN1Cc1nc(-c2ccccn2)no1,7.1% (inactive)
20,C/C(=N\Nc1ccc(Cl)c(C(=O)O)c1)c1ccc([N+](=O)[O-])cc1,0.79% (inactive)

row,Structure (SMILES),inhibition
1,Cc1nc2sc(C(c3ccccc3Cl)N3CCC4(CC3)OCCO4)c(O)n2n1 (stereo not given),60% (active)
2,COc1ccc(C2CC(C(F)(F)F)n3nc(C(=O)Nc4cccc(C)c4)cc3N2)cc1OC (stereo not given),-3.27% (inactive)
3,Cc1cc(C)cc(N(CC(=O)NC2CCCC2)C(=O)CCC(=O)Nc2cc(C)on2)c1,5.39% (inactive)
4,COc1cccc(C(=O)N2CCN(C(=O)c3cccc(OC)c3)CC2)c1,-5.18% (inactive)
5,CC(C)C(=O)NC(NC(=S)Nc1ccccc1C(=O)O)C(Cl)(Cl)Cl (stereo not given),9.89% (inactive)
6,CCc1ccc(C(=O)CC(c2ccccc2)C2CCCCC2=O)cc1 (stereo not given),2.82% (inactive)
7,C=CCNC(=O)C(=O)Nc1cc(C)ccc1OC,12.4% (inactive)
8,COc1cccc(CN2CCN3C(=O)[C@H]4CCCN4C(=O)[C@H]3C2)c1,-17.2% (inactive)
9,COc1ccc(CN2CCC3(CC2)c2ccccc2[C@@H](NC(=O)CSC)[C@@H]3OC)cc1,5.12% (inactive)
10,CCCCC(=O)N1CCN(c2ccccc2OCC)CC1,-2.97% (inactive)
11,C=CCc1ccc(OCCN2CC(C)OC(C)C2)c(OC)c1 (stereo not given),34.3% (inactive)
12,COCCn1c(SCC(=O)Nc2c(C)cc(C)cc2C)nc2c(c1=O)SCC2,1.88% (inactive)
13,Cc1ccc(CS(=O)(=O)CCC(=O)NCc2ccc(F)cc2)cc1,9.88% (inactive)
14,COc1ccc(N2CCN(Cc3coc4ccc(Cl)cc4c3=O)CC2)cc1,10.4% (inactive)
15,COc1cccc(CN2CCN(C/C=C/c3ccccc3)CC2)c1OC,63.1% (active)
16,Cc1cccc(C(=S)N2CCOCC2)c1,-19.2% (inactive)
17,O=C(N/N=C/c1cc(Br)ccc1O)c1cc(Br)ccc1O,8.32% (inactive)
18,c1ccc(-c2cc(NCCCn3ccnc3)nc(-c3ccccn3)n2)nc1,115% (active)
19,COc1ccc(N2CCN(Cc3ccc(Br)s3)CC2)cc1,71.6% (active)
20,CC1CN(C(=O)COc2ccc(C(C)C)cc2Br)CC(C)O1 (stereo not given),-0.26% (inactive)

row,Structure (SMILES),inhibition
1,COCC(=O)Nc1ccc2nc(C)n(-c3ccc(F)cc3)c(=O)c2c1,-0.07% (inactive)
2,O=C1c2ccccc2-c2ccc(-c3nc(-c4ccccc4)[nH]c3-c3ccccc3)cc21,-1.27% (inactive)
3,Cc1ccccc1NC(=O)NCCOc1cc(N2CCCC2)ncn1,63.9% (active)
4,COC(=O)CCS(=O)(=O)c1ccc(C(=O)O)cc1N,-6.29% (inactive)
5,Cc1cc(C(C)(C)C)ccc1OCCOCCNCCN,5.37% (inactive)
6,CCN1CCN(CCOc2ccc(-c3ccccc3)cc2)CC1,76.4% (active)
7,COc1ccc(-c2nc(C(=O)NC3CCN(Cc4ccccc4)CC3)cs2)cc1,9.55% (inactive)
8,Clc1c(OCCCNCCN2CCOCC2)ccc2ccccc12,26% (inactive)
9,CCS(=O)(=O)N1CCC(N2CC(C)CC(C)C2)CC1 (stereo not given),31.2% (inactive)
10,O=C(CN1CCSCC1)N/N=C/c1ccc(Cl)cc1,17.4% (inactive)
11,CN(CCc1ccccn1)CC(=O)N1CCc2ccccc21,93% (active)
12,COc1cc(CN2CCN(C(=O)C(c3ccccc3)c3ccccc3)CC2)cc(OC)c1OC,53.1% (active)
13,COc1ccc(CN2CCN(Cc3ccccc3C)CC2)c(OC)c1OC,56.1% (active)
14,Cc1ccc(-c2nn3c(C)nnc3s2)cc1NC(=O)COc1ccc(Cl)cc1C,-9.16% (inactive)
15,O=C1N[C@H](Cc2ccccc2)C(=O)N2CCN(C(=O)Oc3ccccc3)C[C@H]12,-5.43% (inactive)
16,CCOc1ccc(OCCN2CCNCC2)cc1,12.2% (inactive)
17,OCCNCCCOc1ccc(I)cc1,-4.92% (inactive)
18,COc1ccc2c(c1)CC(C(=O)Nc1ccc(-c3ccncc3)cc1Oc1ccccc1)CO2 (stereo not given),12.9% (inactive)
19,NCC1CCN(Cc2ccccc2Cl)CC1,21.9% (inactive)
20,Cc1cc(OCC(O)CNCC(C)O)c(C(C)C)cc1Cl (stereo not given),0.85% (inactive)
